GPR151 ag: activators of human GPR151, primary screen, cell-based, PathHunter beta-arrestin, luminescence | G-protein coupled receptor 151 (Homo sapiens), Q8TDV0 | PathHunter beta-arrestin GPR151 cells | activation, % at 11.2 µM | 1% of 650,000 active; in the data active = activation above about 4.9%;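 note: 0% = median of compound wells and 100% = cells with positive control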
TEAD-YAP block: TEAD-YAP interaction inhibition, primary screen, TEAD-YAP interaction inhibitor project, luminescence, HEK-TIYL cells; 1.4% of 640,000 active; TEAD-Gal4/YAP UAS-luciferase luminescence; inhibition, % at 9.12 µM; in the data active = inhibition above about 32%;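 note: 0% = median of test compound wells and 100% = reference inhibitor wells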
FBW7 act: FBW7 E3 ligase activators, primary screen, biochemical, AlphaScreen, human. normalized activity (activation), % at 26.1 µM. F-box/WD repeat-containing protein 7 (Homo sapiens), Q969H0. 0.13% of 650,000 active. AlphaScreen FBW7–phospho-cyclin E peptide binding, activator screen; in the data active = normalized activity above about 1.9%;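 note: purified mutant Fbw7 with reduced substrate affinity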
MITF inh: MITF inhibitors, primary screen, biochemical, AlphaScreen, human. 0.91% of 650,000 active. AID 1259374, 2018. Microphthalmia-associated transcription factor (Homo sapiens), O75030. inhibition, % at 2.6 µM. AlphaScreen MITF homodimerization, bead proximity signal; in the data active = inhibition above about 50%;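 note: 0% = vehicle wells with protein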
Target sequence (O75030 whole entry, looked up): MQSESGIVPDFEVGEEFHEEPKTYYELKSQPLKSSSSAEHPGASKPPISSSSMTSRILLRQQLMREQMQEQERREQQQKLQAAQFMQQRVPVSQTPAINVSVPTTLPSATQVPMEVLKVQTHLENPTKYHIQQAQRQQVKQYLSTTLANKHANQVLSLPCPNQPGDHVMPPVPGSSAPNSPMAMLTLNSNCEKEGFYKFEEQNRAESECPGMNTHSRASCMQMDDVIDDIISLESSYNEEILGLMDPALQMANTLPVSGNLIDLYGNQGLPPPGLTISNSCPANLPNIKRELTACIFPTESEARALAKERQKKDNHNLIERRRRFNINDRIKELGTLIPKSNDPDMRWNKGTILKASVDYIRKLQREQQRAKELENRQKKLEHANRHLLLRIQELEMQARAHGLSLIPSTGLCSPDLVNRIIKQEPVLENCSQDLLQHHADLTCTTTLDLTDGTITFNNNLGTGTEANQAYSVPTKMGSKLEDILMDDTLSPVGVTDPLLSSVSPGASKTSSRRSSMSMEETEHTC
GPR151 conf act: GPR151 activators, triplicate retest, confirmation, cell-based, PathHunter beta-arrestin, luminescence | GPR151 PathHunter beta-arrestin cells, 90 min; % of EA-reagent control over plate median | activation, % at 11.2 µM | shares compounds with GPR151 ag | 6,700 tested, under 10 active;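 active = mean percent activation across replicates above the confirmation screen cutoff of 4.91%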
GPR119 ag: GPR119 activators in beta-arrestin cells, counter-screen for GPR151 activator project, cell-based, PathHunter beta-arrestin, luminescence, triplicate. shares compounds with GPR151 ag. 90 min; 0 = compound-well median, 100 = enzyme-acceptor control. activation, % at 11.2 µM. 0.3% of 6,700 active. AID 1508611, 2020;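 active = mean percent activation in the counterscreen above 29.09%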;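 note: counterscreen on off-target GPR119 to flag nonselective hits from the GPR151 activator screen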
* marks the source's active call; other numbers are inactive results; . = no result shown. Most compounds without a hit are left out; they make up all but 3.5% or so of the library.

SMILES	GPR151 ag	TEAD-YAP block	FBW7 act	MITF inh	GPR151 conf act	GPR119 ag
Cc1ccc(-c2nc(CS(=O)CC(=O)Nc3cccc([N+](=O)[O-])c3)c(C)o2)cc1 (configuration not stated)	0	9	0	2	.	.
CCOc1ccccc1OCCN[C@H](C)Cc1ccc(OC)c(S(N)(=O)=O)c1	6.8*	-2	0	-16	0	0
CCC1Sc2cc(S(=O)(=O)CCC(=O)NCc3cccnc3)ccc2NC1=O (configuration not stated)	7.5*	10	0	0	0	4
O=C(Nc1ccc2oc(-c3cccc4c(Br)cccc34)nc2c1)c1cc([N+](=O)[O-])ccc1Cl	-2	-6	0	15	.	.
COc1ccc(OC)c(NC(=O)c2nn(-c3ccc(OC)cc3OC)c(=O)c3ccccc23)c1	8.7*	10	0	14	-1	-1
CCOc1ccc(NC(=O)CN2C(=O)C(CC)SC(CC)C2=O)cc1 (configuration not stated)	5.1*	14	0	7	1	8
CCCNc1nc(Nc2nc3ccccc3n2C)nc2c1ncn2-c1ccsc1	-1	8	0	3	.	.
O=C(COC(=O)c1cc([N+](=O)[O-])ccc1NCCO)Nc1ccc(F)cc1F	5.6*	-17	0	-1	0	-5
CC(=O)Nc1ccc(Nc2cc(C)nc(NCCCN3CCCC3=O)n2)cc1	5.6*	-5	0	8	-1	-8
CC(C)c1ccc(NC(=O)c2ccc(N)cc2)c(N)c1	5.8*	-50	0	-3	0	-11
CCOC(=O)c1c(NC(=O)CSc2nnc(CNC(=O)c3ccc(OC)cc3)n2-c2ccc([N+](=O)[O-])cc2)sc2c1CCCCC2	5.9*	1	0	7	1	-8
COc1ccc(CNc2c(C)c(C)nc3ncnn23)cc1	1	26	0	12	.	.
CC(Oc1ccccc1)C(=O)NC(C)(C)CC(C)(C)C (configuration not stated)	0	15	0	16	.	.
CON(C)C(=O)c1ccc2c(c1)CC(c1nc3ccc(-c4ccnc(N)n4)cc3[nH]1)CO2 (configuration not stated)	-1	11	0	25	.	.
COc1ccc(CNC(=O)C(Cc2ccccc2)NS(=O)(=O)c2cccs2)cc1 (configuration not stated)	2	-8	0	5	.	.
O=C(CSc1ccc([N+](=O)[O-])cn1)Nc1cccc(C(F)(F)F)c1	5.6*	6	0	-4	-1	-7
Cc1cc(OCCCNCC(C)O)cc(C(C)C)c1 (configuration not stated)	0	-2	0	50	.	.
COc1cc(/C=c2\sc3nc(=O)c(C)nn3c2=O)ccc1OC(C)=O	14*	3	0	4	0	-1
COc1ccc2nc(Cl)c(C3CC(c4ccccc4)=NN3C(=O)CCCC(=O)O)cc2c1 (configuration not stated)	5.0*	3	0	17	0	2
Cc1nc2sc3c(c2c(=O)n1-n1cccc1)CCCC3	5.9*	-3	0	7	0	8
CCc1nn(C(CC)C(=O)NC2CCCC2)c(=O)c2cc3occc3n12 (configuration not stated)	-1	8	0	-32	.	.
COc1ccc(C(=O)OCC(=O)c2cccc3ccccc23)cc1	-1	3	0	4	.	.
COc1ccc(/C=C2/c3ccccc3-c3nc4ccccc4cc32)cc1OC	2	-11	0	8	.	.
CC1(C)C(=O)OC(C#Cc2ccccc2)C(C)(C)C1=O (configuration not stated)	-1	-2	1	3	.	.
CCc1nnc2c3c(-c4ccc(C)cc4)csc3ncn12	0	-10	0	7	.	.
SMILES	GPR151 ag	TEAD-YAP block	FBW7 act	MITF inh	GPR151 conf act	GPR119 ag
Cc1cccc2nc(C(F)(F)F)c(C(=O)O)n12	2	-6	0	-10	.	.
Cc1nc2ccc(-c3cnn(-c4ccc(N5CCOCC5)cc4)c3)cc2c(=O)n1C	-1	3	0	-8	.	.
O=C(OCCCN1C(=O)c2cccc3c(N4CCCCC4)ccc(c23)C1=O)c1ccccc1	0	-6	0	-10	.	.
CC1CN(C2CCN(Cc3cccc(F)c3)CC2)CC(C)O1 (configuration not stated)	1	7	0	44	.	.
COC(=O)c1cc(S(=O)(=O)N2CCC(C)CC2)ccc1F	12*	7	1	18	1	-4
Cc1ccc(NC2OC(CO)C(O)C(O)C2O)cc1C (configuration not stated)	1	12	0	1	.	.
N#C/C(=C\c1cc(Cl)ccc1O)c1nc2ccccc2[nH]1	5.7*	-22	0	8	2	8
COCc1cc(CN2CCN3C(=O)[C@H](Cc4ccccc4)NC(=O)[C@H]3C2)ccc1OC	5.7*	7	0	4	0	5
O=S(=O)(NCc1cccs1)c1ccc(-c2ccc(S(=O)(=O)NCc3cccs3)cc2)cc1	0	4	0	-5	.	.
O=C(COC(=O)c1ccccc1)c1ccc2ccccc2c1	5.4*	6	0	0	-1	-18
CCCN1C(=O)C[n+]2ccccc2C1C(=O)Nc1ccccc1C (configuration not stated)	12*	2	1	2	1	2
CCN1CCN(CC(=O)Nc2ccc(C(C)=O)cc2)CC1	7.5*	8	0	-2	0	5
COc1ccc(O)c(C2NC(=O)NC(C)=C2C(=O)OC(C)C)c1 (configuration not stated)	0	-14	0	3	.	.
O=C(COc1ccccc1Cl)Nc1ccc(N2CCN(C(=O)c3ccco3)CC2)cc1	9.9*	13	0	2	0	7
COc1ccccc1CNC(=O)c1ccc2c(c1)N(Cc1ccccc1)C(=O)CS2	0	2	0	-3	.	.
O=S(=O)(NCC(c1ccco1)S(=O)(=O)c1ccc(F)cc1)c1cccs1 (configuration not stated)	11*	3	0	-5	0	-4
CCn1c(SCC(=O)N/N=C(/C)c2ccc(OC)cc2)nc2ccccc21	6.8*	13	0	20	-1	-4
CCOC(=O)c1ccc(NC(=O)CN2C(=O)C(CC)SC(CC)C2=O)cc1 (configuration not stated)	6.4*	2	0	9	0	6
Clc1ccccc1/C=N/Nc1nncc(-c2ccccc2)n1	6.2*	-26	-1	-6	0	0
COc1ccccc1Oc1nnnn1-c1ccc(C(=O)O)cc1	-1	-6	0	8	.	.
CC(=O)c1cccc(S(=O)(=O)NCC(c2ccco2)N2CCCCC2)c1 (configuration not stated)	7.0*	10	0	-11	0	0
Cc1ccc(/C=C2/SC(=S)N(CC(=O)Nc3ccccc3O)C2=O)cc1	7.3*	-3	0	8	1	-4
Cc1cccc(CC(Cc2nc3ccccc3[nH]2)c2nc3ccccc3[nH]2)c1 (configuration not stated)	5.6*	12	0	6	0	-11

Screening data (PubChem BioAssay)
